# Source: PubChem BioAssay
# TDP1 cell CPT: DT40-hTDP1 cell growth loss with CPT; chicken DT40 Tdp1-/-;hTDP1 cells + 20 nM CPT, ATP luminescence, 48 h; Potency, µM (doses to about 46.2 µM), for inactives: at the highest dose activity change, negative = growth inhibition, most hits filed as inhibitors; 12% of 420,000 active; AID 686979; also: potency is read from the fitted curve at half-maximal effect; nearly all actives have a fitted effect of over 55% in size
#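 Cell growth measured by CellTiter-Glo luminescence after a minimum 48 h, 37 C compound exposure with 20 nM CPT in Tdp1-knockout DT40 cells stably expressing hTDP1, seeded 400/well; qHTS titration format.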
# ELG1 DNA repair: ELG1-dependent DNA repair inhibition | HEK293T ELG1-luciferase reporter, luminescence, 16 h; DNA damage induced by 5-fluorouridine | Potency, µM (doses to about 46.1 µM), for the others: at the highest dose activity change, negative = inhibition, most hits filed as inhibitors | 2.3% of 330,000 active | AID 504467; also: potency is read from the fitted curve at half-maximal effect; nearly all actives have a fitted effect of over 55% in size
#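 Step one: seed 2,000 cells per well. Step two: pin-transfer compound or DMSO alongside 5-fluorouridine. Step three: incubate 16 hr, 37 °C, 5% CO2. Step four: add ONE-Glo, wait 30 min, read luminescence.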
# TDP1 cell noCPT: qHTS for Inhibitors of human tyrosyl-DNA phosphodiesterase 1 (TDP1): qHTS in cells in absence of CPT. DT40 Tdp1-/- hTDP1 cells, no CPT, ATP luminescence, 48 h. Potency, µM (doses to about 46.2 µM), for the others: top-dose activity change, negative = growth inhibition, most hits filed as inhibitors. 15% of 420,000 active; also: potency is read from the fitted curve at half-maximal effect; nearly all actives have a fitted effect of over 55% in size
#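 Growth kinetics read by CellTiter-Glo luminescence after ≥48 hr at 37 °C. Cells: DT40 Tdp1-/- stably carrying human TDP1, 400 per well, compound exposure in the absence of CPT (DMSO vehicle).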
# IL-1B inflam inh: blocks inflammasome-driven IL-1 beta release; activity change, % at 57.5 µM; THP-1 LPS/ATP IL-1B secretion, AlphaLISA, 16 h; stronger effect = lower value; AID 743279; 4.7% of 360,000 active; in the data active = activity change below about -50%; inconclusive = mostly about -30% to -49%
#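 Secreted IL-1B measured by AlphaLISA bead assay after 16 h compound exposure of THP-1 cells; compounds (final up to 57.5 uM) added 1 h before LPS (250 ng/mL) and ATP (1.25 mM) stimulation; lower signal means less secretion.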
# TDP1 inh: blocks human tyrosyl-DNA phosphodiesterase 1. recombinant TDP1, AlphaScreen DNA substrate cleavage. AID 485290. Potency, µM (top dose mostly 130 µM), for inactives: top-dose activity change, negative = inhibition, actives largely listed as inhibitors. 0.28% of 350,000 active. Q9NUW8; also: potency is read from the fitted curve at half-maximal effect; nearly all actives have a fitted effect of over 40% in size
# Target sequence (Q9NUW8 whole entry, looked up): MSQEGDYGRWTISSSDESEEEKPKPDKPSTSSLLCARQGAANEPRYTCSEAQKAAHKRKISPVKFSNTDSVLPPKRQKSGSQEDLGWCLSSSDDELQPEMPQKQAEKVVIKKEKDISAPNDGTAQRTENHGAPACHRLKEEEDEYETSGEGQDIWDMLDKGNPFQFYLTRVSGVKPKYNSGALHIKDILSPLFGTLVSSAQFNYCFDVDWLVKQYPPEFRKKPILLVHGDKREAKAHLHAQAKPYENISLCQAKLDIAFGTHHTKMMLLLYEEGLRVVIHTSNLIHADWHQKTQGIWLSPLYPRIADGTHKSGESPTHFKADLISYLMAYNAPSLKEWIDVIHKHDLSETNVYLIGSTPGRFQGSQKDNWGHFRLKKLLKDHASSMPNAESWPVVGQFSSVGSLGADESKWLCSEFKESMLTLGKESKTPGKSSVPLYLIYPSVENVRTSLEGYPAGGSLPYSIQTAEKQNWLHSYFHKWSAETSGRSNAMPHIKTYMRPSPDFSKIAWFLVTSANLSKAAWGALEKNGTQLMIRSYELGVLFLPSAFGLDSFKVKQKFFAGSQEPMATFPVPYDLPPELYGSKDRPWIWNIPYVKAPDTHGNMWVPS
#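 Tdp1 1 nM final; 15 min RT w/ cpd; substrate 15 nM, 5 min; beads 10 ug/ml, 10 min; AlphaScreen read. Neg ctrl: no enzyme.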
# Giardia killer: Giardia lamblia killing | Giardia lamblia trophozoite viability | activity change, % at 7.66 µM, hits read low | 0.15% of 340,000 active | AID 540267; in the data active = activity change below about -80%; inconclusive = between about -30% and that limit;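 also: parasites exposed to compound for two days anaerobically before the ATP read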
#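 Trophozoites 100 cells/well + cpd; 48 hrs, 37 deg C, anaerobic. ATPLite 1-Step added, 15-30 min RT, luminescence read (ATP-based viability).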
# * = called active by the depositor; u = inconclusive; x = not tested or not shown; [ ] = dose if it differs, or a comment. The list is not random: actives were taken first. Their share in the collection is about 19%. Unless noted, calls follow the shape of the dose curve; as a rule, active = well fitted curve in the direction sought with a large enough effect; inconclusive = small, poorly fitted or top-dose-only effect, or another doubt; inactive = no such curve, though single readings can be large; an effect the other way counts as inactive or inconclusive. % is scaled to controls: 0 for no effect and ±100 for the full control effect.
SMILES,TDP1 cell CPT,ELG1 DNA repair,TDP1 cell noCPT,IL-1B inflam inh,TDP1 inh,Giardia killer
COc1ccc(N2CCN(c3nc(-c4cccs4)nc4ccccc34)CC2)cc1,u,u,23µM*,9,5%,-2
CCCCCCCCN1C(=O)[C@H](CC(=O)NCCCN2CCCC2=O)C[C@@]2(C(=O)OC)CCCCC=C12,u,x,u,-16,x,x
Cc1cccc(NC(=S)NC2CCCCCC2)c1C,21µM*,0%,10µM*,32,10%,-18
C[C@H](CO)N1C[C@H](C)[C@@H](CN(C)S(=O)(=O)c2cccc(F)c2)Oc2ncc(Br)cc2C1=O,-28%,x,u,12,x,x
C=C(C)CC(C)(C)C,x,x,x,x,6%,x
CN(C)CCNC(=O)c1cccc(-c2cnc3c(NC=O)cc(-c4cccs4)cn23)c1,u,x,u,-10,x,x
Cc1ccccc1-c1nc(CN(Cc2c(C)nn(C)c2C)C2CC2)c(C)o1,u,u,23µM*,-76*,-2%,18
COc1ccc(C(C)(NC(C)=O)c2nc(-c3ccncc3)cs2)cc1 (stereo not given),-8%,x,-7%,16,x,x
O=C(Cn1c(=O)n(-c2ccc(Cl)cc2)c(=O)c2c3c(sc21)CCC3)c1ccc(F)cc1,8.2µM*,x,9.2µM*,x,-2%,x
Fc1ccccc1/C=N/NC(=S)Nc1ccc(Cl)cc1Cl,2.3µM*,u,1.8µM*,43,5%,-7
COc1ccc(CN(C)C(=O)c2cc(S(=O)(=O)N3CCCCCC3)ccc2OC)cc1OC,-17%,u,u,-2,2%,-2
CCSc1ccc([C@@H]2[C@H]3C(=O)N(C)C(=O)[C@H]3[C@]3(C(=O)OC)CCCCN23)cc1,u,-19%,16µM*,20,1%,-16
Cc1nccn1-c1ccc(C=O)cc1,-3%,0%,-28%,0,2%,19
Brc1ccc(-c2nc3ccc(Br)cn3c2Cc2ccccc2)cc1,u,x,21µM*,-16,x,x
O=C(NCCc1c[nH]c2ccccc12)C(=O)NCC1OCCN1S(=O)(=O)c1ccccc1 (stereo not given),u,-16%,u,1,5%,45
CCCCn1c(N)c(N(CC(C)C)C(=O)c2ccc(OC)c(S(=O)(=O)N3CCOCC3)c2)c(=O)[nH]c1=O,2%,x,2%,12,x,6
CCN(C(=O)CSc1nc2ccccc2n1Cc1ccc(C(=O)OC)cc1)c1ccccc1,21µM*,x,13µM*,x,9%,x
CCOC(=O)C1(Cc2ccc(OC)cc2)CCN(C(=O)c2cccc3nccnc23)CC1,-15%,4%,-20%,26,x,23
O=C(OCC#CCSc1nnc(-c2ccc(F)cc2)o1)c1ccc(F)cc1,x,x,x,x,-11%,x
COc1ccc(-c2ccc(NS(=O)(=O)c3cccc([N+](=O)[O-])c3)cc2)nn1,u,12%,u,-4,4%,25
